Bioassay records (PubChem BioAssay)
A selection: hits, their analogues and other compounds. The true share with any hit is near 2.7%.
ATXN2 expr inh: ATXN2 expression inhibition. HEK-293 ATXN2-luciferase reporter, luminescence, 24 h. Potency, µM (top dose mostly 57 µM), inactives show top-dose activity change, negative = inhibition, most hits filed as inhibitors. actives 0.72% (n = 360,000); note: % is set by controls: 0 for no effect and ±100 for the full control effect; nearly all actives have a fitted effect of over 55% in size
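qHTS (up to 57 uM final) was run with 24 h compound exposure of reporter cells at 37 °C. Each well was multiplexed: SteadyGlo luminescence measured ATXN2-luciferase expression after a fluorogenic Gly-Phe-AFC viability readout (25 uM final).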
TGFb inhibitor: blocks TGF-b signaling. HepG2 CAGA-GFP TGF-b/SMAD3 reporter, GFP fluorescence, 18 h; TGF-beta stimulated, 500 pg/mL final. Potency, µM (series often up to 46.1 µM), for the others: at the highest dose activity, negative = inhibition, usual class: inhibitors. AID 588855. actives 1.2% (n = 410,000); note: % is set by controls: 0 for no effect and ±100 for the full control effect; nearly all actives have a fitted effect of over 65% in size
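Inhibition of TGF-beta-driven CAGA-GFP reporter expression in HEPG2 cells is measured by cellular GFP fluorescence after 18 h stimulation with 500 pg/mL recombinant TGF-beta in 1% FBS medium at 37 degrees C.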
S2 tox: cell viability loss in ATXN counter-screen; S2 cells (HEK-293 line with an ATXN2-luciferase reporter) viability, CellTiter-Fluor protease fluorescence, 24 h; Potency, µM (series often up to 56.7 µM), most hits filed as cytotoxic; actives 0.49% (n = 400,000); AID 651635; note: nearly all actives have a fitted effect of over 40% in size
ALOX12 inh: inhibitors of human 12S-lipoxygenase ALOX12 | AID 1671190 | P18054 | actives 1.1% (n = 580,000) | purified 12hLO, xylenol orange hydroperoxide absorbance | Potency, µM (titrated, usually from 108 µM), inactives show top-dose activity change, negative = inhibition, hits mostly inhibitors; note: % is set by controls: 0 for no effect and ±100 for the full control effect
Target sequence (P18054 whole entry, looked up): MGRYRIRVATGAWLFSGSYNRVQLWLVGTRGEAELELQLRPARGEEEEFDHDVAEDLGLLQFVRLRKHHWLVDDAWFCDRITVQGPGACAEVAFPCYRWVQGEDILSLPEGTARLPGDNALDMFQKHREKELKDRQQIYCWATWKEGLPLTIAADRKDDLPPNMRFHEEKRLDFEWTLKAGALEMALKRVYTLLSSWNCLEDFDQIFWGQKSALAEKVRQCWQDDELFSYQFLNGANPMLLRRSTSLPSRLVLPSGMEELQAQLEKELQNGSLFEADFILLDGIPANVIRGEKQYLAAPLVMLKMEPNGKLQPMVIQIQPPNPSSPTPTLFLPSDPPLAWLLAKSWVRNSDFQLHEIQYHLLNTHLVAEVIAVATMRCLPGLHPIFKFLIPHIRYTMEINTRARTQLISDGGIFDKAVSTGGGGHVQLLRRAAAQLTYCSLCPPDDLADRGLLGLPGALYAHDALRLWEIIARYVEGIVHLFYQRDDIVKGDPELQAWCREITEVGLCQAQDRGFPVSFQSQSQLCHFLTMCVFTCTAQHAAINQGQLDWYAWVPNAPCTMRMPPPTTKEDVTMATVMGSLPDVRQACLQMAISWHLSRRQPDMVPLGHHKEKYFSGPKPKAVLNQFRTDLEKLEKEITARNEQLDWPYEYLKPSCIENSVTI
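Purified human 12hLO at 150 nM in 25 mM Hepes, 0.01% Triton X-100, pH 7.0, preincubated 15 min at room temperature with compound. Reaction started with 40 uM arachidonic acid, 30 min at room temperature. Hydroperoxide measured by Fe-xylenol orange, 573/405 nm absorbance ratio.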
HepG2 tox: counter-screen for TGF-b inhibitors: cytotoxicity in HepG2 cells; HepG2 CAGA-GFP viability, ATP luminescence, 18 h; Potency, µM (series often up to 46.1 µM), for the others: at the top dose activity change, negative = cytotoxicity, usual class: cytotoxic; actives 0.76% (n = 410,000)
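CellTiter-Glo luminescence gave cytotoxicity after 18 hours at 37 degrees C. The cells were HepG2 CAGA-GFP in 1% FBS DMEM, stimulated with 500 pg/mL TGF-beta after compound addition. %Activity was normalised to no-cell wells (complete cell-killing) and DMSO (no toxicity), and curves were fitted and classified.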
Numbers without * were called inactive; i = inactive; ? = inconclusive; / = no result given; ! = a repeat was not active; [ ] = remark or other dose. Calls come from the whole dose curve; as a rule, active = well fitted curve in the direction sought with a large enough effect; inconclusive = small, poorly fitted or top-dose-only effect, or another doubt; inactive = no such curve, though single readings can be large; an effect the other way counts as inactive or inconclusive. Potency is the fitted concentration of half-maximal effect.

SMILES	ATXN2 expr inh	TGFb inhibitor	S2 tox	ALOX12 inh	HepG2 tox
CCOC(=O)C1CCN(C2=C(NS(=O)(=O)c3ccc(Br)cc3)C(=O)c3ccccc3C2=O)CC1	/	18µM*	18µM*	?	-101%
CCc1ccc(S(=O)(=O)Nc2cc(SCC(=O)O)c(O)c3ccccc23)cc1	/	?	i	?	18µM*
O=C1N[C@@H](Cc2ccccc2)COC(=O)[C@H](Cc2ccc(F)cc2)CC/C=C/C[C@@H]1CC(=O)N(CCO)Cc1ccccc1	?	?	?	13%	1%
COc1ccc(/C=C/C(=O)Nc2ccc(C)c(S(=O)(=O)N3CCOCC3)c2)cc1	22µM*	-14%	?	-8%	-11%
CC(=O)N1CCC(N(CCCN2CCC(C)CC2)C(=O)Nc2cccc(C)c2C)CC1	/	/	/	-8%	/
Cn1cc(CN2CCCC(C(=O)Nc3cccc(-n4cccn4)c3)C2)cn1 (configuration not stated)	4%	-7%	i	6%	-20%
NC(=O)c1c(NC(=O)c2cccs2)sc2c1CCCCCC2	38%	-15%	?	?	-31%
CCOC(=O)c1c(C)n(-c2ccccc2)c2ccc(OC(=O)c3ccccc3NC(=O)C(C)C)cc12	?	?	?	-11%	-68%
COc1ccc(C(=O)NC(Nc2ccc(C)cc2)C(Cl)(Cl)Cl)cc1 (configuration not stated)	-20%	11µM*	i	-19%	-6%
CCc1ccccc1NC(=O)CSc1nnc2[nH]c(=O)c(Cc3ccc(C)cc3)nn12	/	/	/	0%	/
CCN1C(=O)[C@H]2[C@@H](c3ccc(OC)cc3)N[C@]3(CCCN(Cc4ccc(C(F)(F)F)cc4)C3=O)[C@H]2C1=O	0%	4%	i	32µM*	-19%
CCc1nc(NCC(C)O)c(C#N)c2c1CCCC2 (configuration not stated)	/	/	/	-25%	/
Nc1c(Cl)ncnc1N/N=C/c1ccnc2ccccc12	10%	6%	?	-23%	9%
COc1ccccc1-c1cc(N2CCN(c3ccccn3)CC2)c2onc(C)c2n1	/	/	/	89µM*	/
Cc1ccc(CNC(=O)[C@H](Cc2ccccc2)NC(=O)c2ccco2)n1C	/	/	/	9%	/
CC(C)(C)NC(=S)NN	/	/	/	-11%	/
O=C(NNC(=O)c1cccnc1SCc1cccc([N+](=O)[O-])c1)c1ccccn1	7.9µM*	?	i	7%	-18%
Cc1nc(C(F)(F)F)ccc1C(=O)N1CCC1(C)C(=O)NS(=O)(=O)c1cccc(Cl)c1 (configuration not stated)	5%	6%	i	?	16%
O=C(/C=C/c1ccc(Br)cc1)c1ccc(NC2=NCCCS2)cc1	?	?	32µM*	?	-99%
O=C(O)c1ccc(Cl)c(N2C(=O)Nc3ccccc3N2O)c1	/	-2%	i	-10%	-1%
Cc1ccc(CN2CCC(CNC(=O)Nc3cccc(C)c3C)C2)cc1 (configuration not stated)	-24%	?	i	-21%	-29%
COc1ccc(-c2cc(-c3ccccc3)c(C#N)c(S(C)=O)n2)cc1 (configuration not stated)	28µM*	-19%	?	-22%	-27%
O=C(NCc1nc(-c2ccc(C(F)(F)F)cc2)no1)Nc1ccc(OC(F)(F)F)cc1	?	11µM*	?	271%	-90%
COc1cc(OC)c(/C=C/c2c3ccccc3cc[n+]2C)c(OC)c1	/	10µM*	/	/	-22%
COc1ccc(C(CNC(=O)c2ccc(-c3ccccc3Cl)o2)N2CCCC2)cc1 (configuration not stated)	/	?	/	?	11µM*
COc1ccc(/C=N/NC(=O)C(=O)/C=C2\NC3(CCCC3)Cc3ccccc32)cc1	1%	1%	i	-3%	9%
Cc1ccc(S(=O)(=O)N2CCN(CCNC(=O)c3cccc(C(F)(F)F)c3)CC2)cc1	/	/	/	28µM*	/
C=C(C)[C@@H]1CC[C@@H](C)C[C@@H]1O	/	/	/	15%[176 µM]	/
O=C(O)c1ccco1	/	/	/	-12%[176 µM]	/
Cc1ccccc1Cn1c(CN2CCC(C(=O)NCc3cccnc3)CC2)cc2ccccc21	?	16µM*	/	?	-45%
